Data taken from the supplement of paper PMC10849652.
The full data set covers some 7,900 targets. This sample favours those with a hit. About 0.6% of all pairs of compound and target were hits.

What was measured:
Test in all cases: log2 fold change, soluble protein after heating vs DMSO (PISA); higher = thermal stabilisation; K562 cells, 10 uM, 30 min; active = over 0.2 and 3.5 SD of the protein, either way, in both replicates (recomputed)
[1] = compound: COC1=CC=C(C=C1)CN2C=CC3=C2C=C(C=C3)C(=O)NO
How it was run: (§1)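 K562 cells (2×10^6 cells/mL) were treated with 10 μM compound for 30 min, and aliquots were heated for 3 min over 48°C-58°C. Pooled aliquots were extracted in PBS with 0.5% NP-40 at 4°C, and the supernatant after 21,000xg for 90 min was measured by TMTpro 16plex LC-MS/MS with channel sums equalised. Reported thermal stability, relative to control samples and from duplicates, is a log2 fold change.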

filanesib = compound: CON(C)C(=O)N1N=C(c2cc(F)ccc2F)S[C@@]1(CCCN)c1ccccc1 [filanesib]
How it was run: as §1

zotarolimus = compound: CO[C@H]1C[C@@H]2CC[C@@H](C)[C@@](O)(O2)C(=O)C(=O)N2CCCC[C@H]2C(=O)O[C@H]([C@H](C)C[C@@H]2CC[C@H](n3cnnn3)[C@H](OC)C2)CC(=O)[C@H](C)/C=C(\C)[C@@H](O)[C@@H](OC)C(=O)[C@H](C)C[C@H](C)/C=C/C=C/C=C/1C [zotarolimus]
How it was run: as §1

idasanutlin = compound: COc1cc(C(=O)O)ccc1NC(=O)[C@@H]1N[C@@H](CC(C)(C)C)[C@](C#N)(c2ccc(Cl)cc2F)[C@H]1c1cccc(Cl)c1F [idasanutlin]
How it was run: as §1

alisertib = compound: COc1cc(Nc2ncc3c(n2)-c2ccc(Cl)cc2C(c2c(F)cccc2OC)=NC3)ccc1C(=O)O [alisertib]
How it was run: as §1

[2] = compound: COc1cc2nc(-c3cc(F)ccc3O)nc(N[C@@H]3CNC[C@H]3C(C)(C)O)c2cc1OC
How it was run: as §1

gefitinib = compound: COc1cc2ncnc(Nc3ccc(F)c(Cl)c3)c2cc1OCCCN1CCOCC1 [gefitinib]
How it was run: as §1

[3] = compound: COc1cccc2cc(-c3nc([C@H]4CC[C@H](C(=O)O)CC4)n4ncnc(N)c34)[nH]c12
How it was run: as §1

lapatinib = compound: CS(=O)(=O)CCNCc1ccc(-c2ccc3ncnc(Nc4ccc(OCc5cccc(F)c5)c(Cl)c4)c3c2)o1 [lapatinib]
How it was run: as §1

pictilisib = compound: CS(=O)(=O)N1CCN(Cc2cc3nc(-c4cccc5[nH]ncc45)nc(N4CCOCC4)c3s2)CC1 [pictilisib]
How it was run: as §1

[4] = compound: CS(=O)(=O)c1ccc(-c2cnc(N)c(C(=O)Nc3ccccc3)n2)cc1
How it was run: as §1

crizotinib = compound: C[C@@H](Oc1cc(-c2cnn(C3CCNCC3)c2)cnc1N)c1c(Cl)ccc(F)c1Cl [crizotinib]
How it was run: as §1

[5] = compound: C[C@@H]1COCCN1C2=NC(=NC(=C2)C3(CC3)S(=O)(=O)C)C4=C5C=CNC5=CC=C4
How it was run: as §1

[6] = compound: C[C@H](C1=CC=C(C=C1)C(=O)NC2=C3C=CNC3=NC=C2)N
How it was run: as §1

duvelisib = compound: C[C@H](Nc1ncnc2nc[nH]c12)c1cc2cccc(Cl)c2c(=O)n1-c1ccccc1 [duvelisib]
How it was run: as §1

gandotinib = compound: Cc1cc(Nc2cc(CN3CCOCC3)c3nc(C)c(Cc4ccc(Cl)cc4F)n3n2)n[nH]1 [gandotinib]
How it was run: as §1

tozasertib = compound: Cc1cc(Nc2cc(N3CCN(C)CC3)nc(Sc3ccc(NC(=O)C4CC4)cc3)n2)n[nH]1 [tozasertib]
How it was run: as §1

[7] = compound: Cc1cc(SCc2sc(-c3ccc(C(F)(F)F)cc3)nc2C)ccc1OCC(=O)O
How it was run: as §1

doramapimod = compound: Cc1ccc(-n2nc(C(C)(C)C)cc2NC(=O)Nc2ccc(OCCN3CCOCC3)c3ccccc23)cc1 [doramapimod]
How it was run: as §1

ispinesib = compound: Cc1ccc(C(=O)N(CCCN)[C@@H](c2nc3cc(Cl)ccc3c(=O)n2Cc2ccccc2)C(C)C)cc1 [ispinesib]
How it was run: as §1

Measured: log2 fold change

EXOC5 (UniProt O00471)
Sequence of UniProt O00471 (O00471 whole entry, looked up): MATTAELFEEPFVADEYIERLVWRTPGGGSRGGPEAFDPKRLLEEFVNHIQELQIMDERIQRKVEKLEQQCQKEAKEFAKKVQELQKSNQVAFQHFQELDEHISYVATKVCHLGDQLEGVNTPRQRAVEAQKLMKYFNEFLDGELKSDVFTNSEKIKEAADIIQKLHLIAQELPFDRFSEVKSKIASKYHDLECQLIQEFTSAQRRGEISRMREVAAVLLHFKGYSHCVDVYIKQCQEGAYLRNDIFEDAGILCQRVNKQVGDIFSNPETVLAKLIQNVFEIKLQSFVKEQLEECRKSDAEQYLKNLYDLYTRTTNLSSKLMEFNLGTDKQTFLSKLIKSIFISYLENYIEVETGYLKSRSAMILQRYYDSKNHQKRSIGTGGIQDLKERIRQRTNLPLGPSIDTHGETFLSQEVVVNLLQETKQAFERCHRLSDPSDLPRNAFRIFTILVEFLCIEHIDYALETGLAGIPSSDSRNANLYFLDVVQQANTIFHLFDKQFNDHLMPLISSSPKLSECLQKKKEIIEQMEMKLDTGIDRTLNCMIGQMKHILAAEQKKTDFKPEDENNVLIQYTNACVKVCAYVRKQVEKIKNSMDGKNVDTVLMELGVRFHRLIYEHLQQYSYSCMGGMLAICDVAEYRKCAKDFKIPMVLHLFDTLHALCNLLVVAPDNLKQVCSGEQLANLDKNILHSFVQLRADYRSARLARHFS
active: crizotinib -0.279 | ispinesib -0.342
inactive: [1] -0.005 | filanesib -0.051 | zotarolimus 0.089 | idasanutlin -0.079 | alisertib -0.01 | [2] 0.123 | gefitinib -0.024 | [3] -0.015 | lapatinib -0.028 | pictilisib -0.055 | [4] -0.02 | [5] -0.017 | [6] 0.015 | duvelisib 0.005 | gandotinib -0.129 | tozasertib 0.014 | [7] 0.101 | doramapimod 0.008

EIF4A1 (UniProt P60842)
Sequence of UniProt P60842 (P60842 whole entry, looked up): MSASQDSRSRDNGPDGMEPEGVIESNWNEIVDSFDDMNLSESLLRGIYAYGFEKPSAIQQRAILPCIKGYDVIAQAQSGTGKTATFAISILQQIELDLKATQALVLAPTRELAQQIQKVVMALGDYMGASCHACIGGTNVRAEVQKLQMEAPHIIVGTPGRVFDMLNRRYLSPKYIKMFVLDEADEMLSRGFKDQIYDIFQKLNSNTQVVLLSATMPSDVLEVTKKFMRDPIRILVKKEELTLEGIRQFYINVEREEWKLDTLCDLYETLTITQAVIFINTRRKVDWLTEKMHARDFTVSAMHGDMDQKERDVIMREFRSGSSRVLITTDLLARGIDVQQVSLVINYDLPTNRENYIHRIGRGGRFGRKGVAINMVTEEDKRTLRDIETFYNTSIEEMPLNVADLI
inactive: [1] 0.061 | filanesib -0.11 | zotarolimus -0.009 | idasanutlin -0.075 | alisertib -0.004 | [2] -0.01 | gefitinib 0.004 | [3] -0.027 | lapatinib 0.016 | pictilisib -0.088 | [4] -0.055 | crizotinib -0.058 | [5] 0.03 | [6] -0.015 | duvelisib 0.007 | gandotinib -0.206 | tozasertib -0.008 | [7] 0.047 | doramapimod 0.025 | ispinesib -0.11

F5 (UniProt P12259)
active: idasanutlin 0.613
inactive: [1] -0.032 | filanesib -0.05 | zotarolimus -0.051 | alisertib -0.074 | [2] -0.089 | gefitinib 0.026 | [3] 0.059 | lapatinib 0.034 | pictilisib 0.074 | [4] 0.081 | crizotinib 0.257 | [5] -0.064 | [6] 0.057 | duvelisib -0.036 | gandotinib 0.023 | tozasertib 0.004 | [7] 0.223 | doramapimod 0.019 | ispinesib 0.055

DLD (UniProt P09622)
inactive: [1] -0.003 | filanesib -0.106 | zotarolimus -0.032 | idasanutlin 0.004 | alisertib -0.024 | [2] -0.056 | gefitinib -0.096 | [3] 0.036 | lapatinib -0.015 | pictilisib 0.067 | [4] -0.068 | crizotinib -0.023 | [5] 0.019 | [6] -0.042 | duvelisib 0.016 | gandotinib -0.02 | tozasertib -0.009 | [7] 0.014 | doramapimod -0.016 | ispinesib -0.083

DIAPH1 (UniProt O60610)
Sequence of UniProt O60610 (O60610 whole entry, looked up): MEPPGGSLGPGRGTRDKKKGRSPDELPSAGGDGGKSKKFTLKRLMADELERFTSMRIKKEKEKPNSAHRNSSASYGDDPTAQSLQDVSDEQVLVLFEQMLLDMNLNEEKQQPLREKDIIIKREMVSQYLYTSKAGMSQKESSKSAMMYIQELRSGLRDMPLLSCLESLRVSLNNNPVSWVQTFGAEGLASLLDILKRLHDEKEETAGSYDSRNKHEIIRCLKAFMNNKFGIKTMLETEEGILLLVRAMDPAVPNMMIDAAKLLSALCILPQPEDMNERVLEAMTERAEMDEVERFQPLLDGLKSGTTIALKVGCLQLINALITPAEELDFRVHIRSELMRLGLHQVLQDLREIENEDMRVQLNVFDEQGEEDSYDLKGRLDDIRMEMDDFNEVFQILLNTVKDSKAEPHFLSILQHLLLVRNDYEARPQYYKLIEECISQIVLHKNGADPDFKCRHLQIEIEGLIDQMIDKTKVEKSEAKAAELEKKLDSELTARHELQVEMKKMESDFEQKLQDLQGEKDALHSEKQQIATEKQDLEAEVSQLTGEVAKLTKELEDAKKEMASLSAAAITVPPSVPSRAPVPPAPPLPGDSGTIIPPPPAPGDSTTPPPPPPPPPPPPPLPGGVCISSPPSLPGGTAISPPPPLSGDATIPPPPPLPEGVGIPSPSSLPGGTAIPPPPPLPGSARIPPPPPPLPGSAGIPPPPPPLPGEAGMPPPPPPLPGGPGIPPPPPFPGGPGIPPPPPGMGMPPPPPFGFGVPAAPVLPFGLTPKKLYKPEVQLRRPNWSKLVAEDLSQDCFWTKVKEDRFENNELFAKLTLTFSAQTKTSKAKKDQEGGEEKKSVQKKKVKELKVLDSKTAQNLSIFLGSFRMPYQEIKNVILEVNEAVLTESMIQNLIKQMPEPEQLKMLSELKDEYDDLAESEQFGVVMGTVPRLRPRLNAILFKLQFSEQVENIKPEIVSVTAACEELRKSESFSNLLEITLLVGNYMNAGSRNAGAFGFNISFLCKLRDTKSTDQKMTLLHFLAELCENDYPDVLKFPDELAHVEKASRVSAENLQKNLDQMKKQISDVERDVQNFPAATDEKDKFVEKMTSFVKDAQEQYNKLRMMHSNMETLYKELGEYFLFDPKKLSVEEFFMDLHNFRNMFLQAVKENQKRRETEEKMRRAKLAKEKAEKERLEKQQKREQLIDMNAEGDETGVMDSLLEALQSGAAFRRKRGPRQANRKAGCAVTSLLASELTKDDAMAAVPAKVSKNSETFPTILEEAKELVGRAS
inactive: [1] 0.008 | filanesib 0.083 | zotarolimus 0.081 | idasanutlin 0.04 | alisertib -0.099 | [2] -0.06 | gefitinib 0.046 | [3] -0.193 | lapatinib 0.075 | pictilisib 0.006 | [4] 0.047 | crizotinib -0.152 | [5] -0.054 | [6] 0.168 | duvelisib -0.058 | gandotinib -0.063 | tozasertib 0.153 | [7] 0.125 | doramapimod 0.135 | ispinesib -0.089

DMAC1 (UniProt Q96GE9)
Sequence of UniProt Q96GE9 (Q96GE9 whole entry, looked up): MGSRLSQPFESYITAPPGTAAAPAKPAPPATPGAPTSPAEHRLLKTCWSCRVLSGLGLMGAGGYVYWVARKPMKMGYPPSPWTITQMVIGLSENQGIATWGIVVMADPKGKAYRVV
inactive: [1] -0.121 | filanesib 0.04 | zotarolimus -0.04 | idasanutlin -0.339 | alisertib -0.174 | [2] -0.111 | gefitinib -0.074 | [3] 0.145 | lapatinib 0.053 | pictilisib 0.038 | [4] 0.023 | crizotinib 0.034 | [5] 0.037 | [6] 0.005 | duvelisib 0.166 | gandotinib -0.087 | tozasertib -0.153 | [7] -0.22 | doramapimod 0.066 | ispinesib -0.108

DPYSL2 (UniProt Q16555)
active: pictilisib 0.262
inactive: [1] -0.082 | filanesib 0.006 | zotarolimus -0.06 | idasanutlin 0.029 | alisertib 0.093 | [2] 0.055 | gefitinib -0.041 | [3] 0.038 | lapatinib 0.029 | [4] 0.034 | crizotinib 0.025 | [5] -0.09 | [6] 0.023 | duvelisib 0.33 | gandotinib -0.015 | tozasertib -0.012 | [7] 0.082 | doramapimod 0.069

DHFR (UniProt P00374)
Sequence of UniProt P00374 (P00374 whole entry, looked up): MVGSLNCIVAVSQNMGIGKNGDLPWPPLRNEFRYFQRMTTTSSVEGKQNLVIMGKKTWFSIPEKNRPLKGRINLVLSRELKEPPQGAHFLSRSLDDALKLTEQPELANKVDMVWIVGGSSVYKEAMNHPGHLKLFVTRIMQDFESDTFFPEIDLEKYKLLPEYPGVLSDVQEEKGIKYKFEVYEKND
active: crizotinib 0.956 | duvelisib 0.604
inactive: [1] -0.057 | filanesib 0.089 | zotarolimus 0.065 | idasanutlin -0.051 | alisertib -0.08 | [2] 0.109 | gefitinib -0.021 | [3] -0.05 | lapatinib -0.061 | pictilisib 0.039 | [4] -0.009 | [5] -0.015 | [6] 0.239 | gandotinib -0.194 | tozasertib -0.151 | [7] 0.048 | doramapimod 0.179 | ispinesib -0.207

DHRS7B (UniProt Q6IAN0)
Sequence of UniProt Q6IAN0 (Q6IAN0 whole entry, looked up): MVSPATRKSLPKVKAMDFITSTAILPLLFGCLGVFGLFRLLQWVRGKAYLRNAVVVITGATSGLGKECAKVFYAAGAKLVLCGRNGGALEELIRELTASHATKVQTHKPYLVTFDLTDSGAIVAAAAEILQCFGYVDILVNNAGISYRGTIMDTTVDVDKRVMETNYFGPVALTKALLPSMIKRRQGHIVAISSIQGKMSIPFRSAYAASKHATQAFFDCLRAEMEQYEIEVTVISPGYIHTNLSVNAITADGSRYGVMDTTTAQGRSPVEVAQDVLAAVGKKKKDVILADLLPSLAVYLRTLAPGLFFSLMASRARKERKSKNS
inactive: [1] 0.012 | filanesib 0.03 | zotarolimus -0.058 | idasanutlin -0.03 | alisertib 0.012 | gefitinib 0.056 | [3] -0.025 | lapatinib 0.109 | pictilisib -0.143 | [4] 0.066 | crizotinib 0.194 | [5] 0.003 | [6] -0.08 | duvelisib 0.097 | gandotinib -0.232 | tozasertib 0.033 | [7] 0.105 | doramapimod -0.006
active: [2] 0.335 | ispinesib 0.367

EDEM2 (UniProt Q9BV94)
Sequence of UniProt Q9BV94 (Q9BV94 whole entry, looked up): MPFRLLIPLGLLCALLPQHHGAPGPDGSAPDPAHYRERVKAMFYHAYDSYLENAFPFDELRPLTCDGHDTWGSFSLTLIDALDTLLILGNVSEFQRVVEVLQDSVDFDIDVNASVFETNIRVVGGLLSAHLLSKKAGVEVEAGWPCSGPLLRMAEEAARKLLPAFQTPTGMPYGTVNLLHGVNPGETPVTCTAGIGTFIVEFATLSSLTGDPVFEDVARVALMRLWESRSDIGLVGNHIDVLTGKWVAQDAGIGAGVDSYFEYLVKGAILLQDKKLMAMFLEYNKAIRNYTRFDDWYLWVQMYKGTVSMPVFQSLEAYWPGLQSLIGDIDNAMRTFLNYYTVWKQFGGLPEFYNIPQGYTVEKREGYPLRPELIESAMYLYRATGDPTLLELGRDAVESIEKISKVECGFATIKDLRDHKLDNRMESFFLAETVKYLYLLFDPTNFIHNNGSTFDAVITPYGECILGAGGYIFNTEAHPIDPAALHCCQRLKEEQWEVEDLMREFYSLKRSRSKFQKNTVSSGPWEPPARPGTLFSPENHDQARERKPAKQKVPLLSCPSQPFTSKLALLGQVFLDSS
active: alisertib -0.441
inactive: [1] -0.149 | filanesib -0.03 | zotarolimus 0.022 | idasanutlin -0.154 | [2] 0.028 | gefitinib 0.033 | [3] 0.205 | lapatinib -0.064 | pictilisib 0.09 | [4] 0.036 | crizotinib 0.024 | [5] -0.119 | [6] 0.163 | duvelisib -0.074 | gandotinib -0.081 | tozasertib -0.015 | [7] 0.111 | doramapimod 0.065 | ispinesib -0.04

EEF1AKNMT (UniProt Q8N6R0)
inactive: [1] -0.256 | filanesib -0.052 | zotarolimus 0.096 | idasanutlin 0.013 | alisertib -0.035 | [2] 0.037 | gefitinib 0.065 | [3] -0.037 | lapatinib -0.014 | pictilisib 0 | [4] -0.011 | crizotinib -0.059 | [5] 0.006 | [6] 0.111 | duvelisib -0.047 | gandotinib -0.09 | tozasertib 0.071 | [7] 0.153 | doramapimod 0.077 | ispinesib -0.072

EXOC7 (UniProt Q9UPT5)
inactive: [1] 0.023 | filanesib 0.032 | zotarolimus 0.01 | idasanutlin -0.076 | alisertib -0.024 | [2] 0.149 | gefitinib -0.054 | [3] -0.053 | lapatinib -0.031 | pictilisib -0.057 | [4] -0.062 | crizotinib -0.25 | [5] -0.028 | [6] 0.034 | duvelisib 0.027 | gandotinib -0.122 | tozasertib 0.027 | [7] 0.05 | doramapimod -0.029
active: ispinesib -0.346

EXOC6 (UniProt Q8TAG9)
Sequence of UniProt Q8TAG9 (Q8TAG9 whole entry, looked up): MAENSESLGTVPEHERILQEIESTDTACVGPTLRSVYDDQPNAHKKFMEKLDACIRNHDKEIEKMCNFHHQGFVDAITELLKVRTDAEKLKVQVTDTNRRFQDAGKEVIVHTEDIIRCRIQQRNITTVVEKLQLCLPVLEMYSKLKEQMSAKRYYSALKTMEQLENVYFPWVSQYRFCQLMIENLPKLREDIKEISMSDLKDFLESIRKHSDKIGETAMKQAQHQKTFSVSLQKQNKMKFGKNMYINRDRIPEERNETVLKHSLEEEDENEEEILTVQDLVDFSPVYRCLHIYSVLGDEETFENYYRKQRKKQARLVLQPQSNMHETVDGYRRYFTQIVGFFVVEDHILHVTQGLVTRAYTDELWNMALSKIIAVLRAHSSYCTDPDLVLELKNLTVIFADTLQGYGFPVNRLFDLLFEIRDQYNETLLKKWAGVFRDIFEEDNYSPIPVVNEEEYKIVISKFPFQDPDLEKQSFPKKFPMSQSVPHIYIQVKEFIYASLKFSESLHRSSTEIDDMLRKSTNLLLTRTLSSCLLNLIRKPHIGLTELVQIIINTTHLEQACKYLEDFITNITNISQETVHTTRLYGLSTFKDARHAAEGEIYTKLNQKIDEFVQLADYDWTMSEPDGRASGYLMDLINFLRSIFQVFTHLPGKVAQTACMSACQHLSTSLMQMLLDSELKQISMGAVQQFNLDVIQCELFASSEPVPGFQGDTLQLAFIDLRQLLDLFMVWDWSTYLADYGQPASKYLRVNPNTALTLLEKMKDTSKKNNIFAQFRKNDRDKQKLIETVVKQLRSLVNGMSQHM
inactive: [1] -0.021 | filanesib 0.017 | zotarolimus 0.151 | idasanutlin -0.058 | alisertib -0.013 | [2] 0.119 | gefitinib -0.037 | [3] -0.101 | lapatinib -0.052 | pictilisib -0.003 | [4] 0.001 | crizotinib -0.206 | [5] -0.038 | [6] 0.033 | duvelisib -0.095 | gandotinib -0.098 | tozasertib 0.037 | [7] 0.1 | doramapimod 0.02
active: ispinesib -0.363

DTYMK (UniProt P23919)
Sequence of UniProt P23919 (P23919 whole entry, looked up): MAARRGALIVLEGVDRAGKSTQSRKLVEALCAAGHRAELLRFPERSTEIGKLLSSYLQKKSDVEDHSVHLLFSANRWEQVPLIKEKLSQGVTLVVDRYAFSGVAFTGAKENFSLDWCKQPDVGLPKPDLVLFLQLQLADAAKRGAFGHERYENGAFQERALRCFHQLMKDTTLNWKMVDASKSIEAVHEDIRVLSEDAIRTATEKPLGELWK
inactive: [1] -0.043 | filanesib -0.09 | zotarolimus -0.023 | idasanutlin -0.065 | alisertib -0.014 | [2] 0.047 | gefitinib -0.108 | [3] 0.152 | lapatinib -0.026 | pictilisib -0.054 | [4] 0.046 | crizotinib -0.146 | [5] 0 | [6] -0.022 | duvelisib 0.094 | gandotinib -0.217 | tozasertib -0.109 | [7] -0.009 | doramapimod -0.025 | ispinesib 0.032

DBT (UniProt P11182)
inactive: [1] 0.009 | filanesib 0.012 | zotarolimus 0.007 | idasanutlin 0.015 | alisertib 0.003 | [2] -0.006 | gefitinib -0.021 | [3] 0.039 | lapatinib 0.004 | pictilisib 0.052 | [4] -0.024 | crizotinib -0.01 | [5] -0.014 | [6] 0.054 | duvelisib 0.04 | gandotinib 0.005 | tozasertib 0.038 | [7] -0.042 | doramapimod 0.029 | ispinesib 0.009

CUX1 isoform 2 (UniProt Q13948)
inactive: [1] -0.095 | filanesib 0.077 | zotarolimus -0.007 | idasanutlin -0.043 | alisertib 0.012 | [2] -0.062 | gefitinib -0.029 | [3] 0.074 | lapatinib 0.009 | pictilisib 0.018 | [4] -0.217 | crizotinib -0.063 | [5] 0.029 | [6] -0.063 | duvelisib 0.029 | gandotinib -0.046 | tozasertib -0.029 | [7] 0.002 | doramapimod -0.015 | ispinesib -0.008
